The record followed here is ChEMBL document CHEMBL3988442, “University of Dundee, Small-Polar-MMV Screening Library” (2021).

Hit rate of the full screen: of about 48,000 compounds, about 13,000 (27%) showed an effect of 50% or more. The list shows a part of the results.

This assay relates to Wolbachia pipientis. Briefly: Anti-Wolbachia Cell-Based Screen. Format: functional. Further details: scale not given: in the data most compounds retested in dose-response had high values. As to conditions: 5 µM.
As for `CN(C)C(=O)CN1C[C@H]2CCN(C(=O)c3ccncc3)CC[C@H]2S1(=O)=O`, the “Percent Effect” value is 6.618%.

`O=C(c1cscn1)N1CCC2(CCCN(CCOc3ccccc3)C2)C1` (stereo unspecified): the “Percent Effect” value amounted to 112%.

In the case of `CN(Cc1ccc(-n2ccnc2)cc1)Cc1ncc[nH]1`, the “Percent Effect” value is on record as -4.002%.

`O=S1(=O)CCCN1Cc1coc(-c2ccc(C(F)(F)F)cc2)n1`: the “Percent Effect” value was -8.069%.

Regarding `COc1ccccc1N1CCN(C(=O)CSC(C)C)C(C)C1` (stereo unspecified), the “Percent Effect” value is listed as -5.211%.

Consider `Cn1ccc(C(=O)NCc2ccc(CN3CCCC3)cc2)cc1=O`, for which the “Percent Effect” value was found to be 100.9%.

On to `COCCN1CCC(CNC(=O)C2(c3ccccc3)CCOCC2)C1` (stereo unspecified), for which the “Percent Effect” value is reported as 84.82%.

For the compound `CO[C@H]1CN(C(=O)c2ccc(-c3cc[nH]n3)cc2)CC[C@H]1N`, the “Percent Effect” value was 5.265%.

As for `COc1c(CNCc2ccc(S(C)(=O)=O)cc2)c(C)nn1C`, the “Percent Effect” value is given as 139.8%.

`COCC(=O)Nc1cnc(N2CCN(c3ccccc3)CC2)nc1`: the “Percent Effect” value is on record as -8.386%.

As to `COCC(=O)N1CCCCC1c1nc(C)c2c(n1)N(CC1CC1)C(=O)C2` (stereo unspecified), the “Percent Effect” value came to 105.7%.

`O=C(C1CCC2(CCN(CC3CCOCC3)CC2)O1)N1CCCCO1.O=C(O)C(F)(F)F` (stereo unspecified): the “Percent Effect” value is on record as -16.72%.

Turning to `CS(=O)(=O)Cc1ccc(CNC(=O)c2cccnc2O)cc1`, the “Percent Effect” value is 12.39%.

As to `Cc1nc(-c2ccccc2)sc1CSC(C)C(N)=O` (stereo unspecified), the “Percent Effect” value amounted to -3.877%.

Consider `Cn1nc(C2CN(C(=O)c3cccnc3)C2)c2nccnc21`, for which the “Percent Effect” value is listed as 106.4%.

`NC(=O)N1CCCN(CC(=O)NCCc2c(F)cccc2F)CC1`: the “Percent Effect” value was -7.896%.

For the compound `O=C(O)c1ccnc(-c2ccnc(COc3ccccc3Cl)n2)c1`, the “Percent Effect” value came to -33.61%.

On to `Cl.Cl.O=C(NCc1cncc2c1CCN(C1CCOCC1)C2)c1ccno1`, for which the “Percent Effect” value stood at 114.6%.

As to `COc1ccc(OC2CCN(C(=O)c3ccc(C(C)=O)s3)CC2)cc1`, the “Percent Effect” value is given as -8.42%.

Regarding `Cc1cccc(C(=O)N2CCCC(c3nccn3Cc3cscn3)C2)n1` (stereo unspecified), the “Percent Effect” value is 13.18%.

With `COc1cccc(CNCc2c(C)nc3sc(C)cn23)c1OC`, the “Percent Effect” value is recorded as -11.36%.

As to `Cc1ccc2c(c1)c(CNC(=O)C1CCCN(CC(N)=O)C1)nn2C` (stereo unspecified), the “Percent Effect” value is reported as -18.62%.

`O=C(NC1CC1)[C@H]1COC[C@H]2CN(c3ncc(F)cn3)C[C@H]21`: the “Percent Effect” value worked out at -1.694%.

Consider `Cc1ccc(-c2noc(CN3CCOC(CN(C)C)C3)n2)cc1F` (stereo unspecified), for which the “Percent Effect” value is recorded as -11.04%.

Consider `CC(C)C(O)CNC(=O)Nc1ccc(F)c(Cl)c1` (stereo unspecified), for which the “Percent Effect” value worked out at 4.966%.

`CCN(C(=O)Cc1ccc(NC(=O)NC2CC2)cc1)c1ccccc1`: the “Percent Effect” value was -0.9902%.
